# From ChEMBL document CHEMBL3988442, “University of Dundee, Small-Polar-MMV Screening Library” (2021)
# In all, about 53,000 compounds went through this assay and about 900 (1.7%) showed an effect of 50% or more. This excerpt belongs to a sample that is enriched for strong results.
# System: Mycobacterium tuberculosis
# Experiment: Cornell - Phenotypic assay to identify agents that inhibit growth of Mycobacterium tuberculosis
# Format: functional
# Design: scale not given: direction of the effect not stated beside the values
# Conditions: 10 mM as filed; unlikely as a test dose
row,SMILES,Percent Effect
1,Cc1cccc(SC2CCN(C(=O)CCCn3cnnn3)CC2)c1,50.26%
2,COc1ccc(C(=O)N2CCOC(Cc3cccc(C(F)(F)F)c3)C2)o1 (configuration not stated),107.3%
3,O=C(O)CC(CC(=O)N(Cc1ccsc1)C1CC1)c1cccs1 (configuration not stated),15.88%
4,CN1CCC(NC(=O)Nc2ccc(F)c(Br)c2)C1=O (configuration not stated),-9.143%
5,Cc1nn(CCO)c(C)c1CNC1CCOc2ccccc21.Cl (configuration not stated),28.69%
6,COc1ccccc1OC1CCN(c2nccc(N)n2)CC1,-15.16%
7,O=C(c1cc(COc2ccc3c(c2)OCO3)[nH]n1)N1CCSCC1,102%
8,CCCc1cc(C(=O)NCCC2=CCCCC2)[nH]n1,32.79%
9,COC(=O)C(NC(=O)Nc1ccc(C(C)=O)cc1)C(C)C (configuration not stated),6.824%
10,CCn1cc(NC(=O)NC(CO)Cc2c[nH]c3ccccc23)cn1 (configuration not stated),-8.114%
11,Cn1cccc1CN(C(=O)CC(CC(=O)O)c1cccs1)C1CC1 (configuration not stated),104.7%
12,CCCOc1ccccc1CCCNc1ncnc2oc(C)nc12,30.24%
13,CCOc1ccc(NC(C)=O)cc1S(=O)(=O)Nc1nccs1,7.151%
14,c1nc(-c2nc(C3CCOC3)no2)cs1 (configuration not stated),-30.96%
15,O=C(CCc1ccco1)Nc1cc(C(F)(F)F)c[nH]c1=O,7.769%
16,Cc1noc(C)c1CN(C)Cc1csc(-c2ccc(F)cc2)n1,39.26%
17,c1ccc(CN2CCC(CCNc3ncnc4c3CCNCC4)C2)cc1 (configuration not stated),21.24%
18,COc1cccc(CCC(=O)Nc2c(C)nn(C)c2C)c1OC,-11.78%
19,CN1CCN(C(=O)c2cc(-c3ccco3)cs2)CC1,25.84%
20,CCc1cc(C(=O)N2CCC(c3cc4ncccc4cn3)CC2)no1,-43.86%
21,Fc1cc(Oc2ccc(C(F)(F)F)cn2)cc(F)c1CN1CCCC1,17.52%
22,CC(=O)Nc1cc(C2CC2)nn1-c1nc(C)c(C)c(=O)[nH]1,-29.54%
23,COCCNC(=O)C(C)n1nc(-c2ccc(C)o2)cc(N)c1=O (configuration not stated),-59.92%

row,SMILES,Percent Effect
1,O=C(c1cc(COc2ccc3c(c2)OCO3)[nH]n1)N1CC=CC1CO (configuration not stated),46.2%
2,Cn1cc(C2=NOC(C(=O)NC3(c4cccc(F)c4)CCCC3)C2)cn1 (configuration not stated),-24.87%
3,CC1c2ccc(F)cc2CCN1C(=O)c1[nH]c(=O)[nH]c(=O)c1N (configuration not stated),102.4%
4,Cc1ccc(Br)cc1NC(=O)NCC(O)CO (configuration not stated),-28.33%
5,Cc1noc([C@H]2C[C@H]3OCC[C@H]3N(Cc3ccc(F)cc3)C2)n1.O=C(O)C(F)(F)F,52.79%
6,CN1CCOC(C)(C(=O)Nc2nccs2)C1 (configuration not stated),-67.22%
7,COc1ccc(CC(=O)NCCCc2nnc3nc(C)cc(C)n23)cc1,-52.99%
8,CN(C)CCn1c2c(ccc1=O)CC(NC(=O)c1ccsc1)CC2.O=C(O)C(F)(F)F (configuration not stated),-27.73%
9,Cc1ccnn1CCC(=O)N1CCCC[C@@]2(C)[C@@H]1CCC(=O)N2C,-72.7%
10,CCC1CCCCN1C(=O)Cn1nc(-c2ccc(C)s2)cc(N)c1=O (configuration not stated),45.47%
11,CS(=O)(=O)N1CCCC12CCCN(S(=O)(=O)c1ccc(F)cc1)C2 (configuration not stated),-19.89%
12,CCCC(=O)N1CCOC2(COCCN(CC(=O)NC)C2)C1.O=C(O)C(F)(F)F (configuration not stated),6.771%
13,CC(C)c1nc(-c2cc(C(=O)NCCCO)c3ccccn23)cs1,21.42%
14,Cc1cc(CN2CCN(C(C)c3nc(C(C)C)no3)CC2)no1 (configuration not stated),-1.591%
15,CC(=O)N1CC(c2n[nH]c3ncccc23)C1,-13.82%
16,CCC(=O)N1C[C@@H](C(=O)NC)[C@H](c2ccnc(N3CCCC3)n2)C1.Cl,24.83%
17,O=C(NCc1ccccn1)[C@@]12CCO[C@@H]1CCN(Cc1ccccn1)C2.O=C(O)C(F)(F)F.O=C(O)C(F)(F)F.O=C(O)C(F)(F)F,-14.31%
18,CC(C(=O)NCC(C)(C)c1ccc2c(c1)OCCO2)n1cncn1 (configuration not stated),-4.418%
19,Cc1ccc(-c2nnc(CNCCn3cc(C)cn3)o2)cc1,51.67%
20,CC(SCC(=O)N(C)CC(=O)NC1CC1)c1cc(F)ccc1F (configuration not stated),-24.27%
21,COc1cc(NCc2ccc(Cl)cc2)c(-c2nn[nH]n2)cc1OC,107.2%
22,CCCN(C(=O)c1ccncc1)c1nc2c(s1)CCc1c-2cnn1C,54%
23,CNC(=O)N1CCc2nc(C(=O)NCc3cccc(OC)c3)sc2CC1,-3.356%

row,SMILES,Percent Effect
1,CC(C)N(C(=O)CCc1ccco1)C1CCOCC1,2.754%
2,CCCc1nnc(N2CCN(c3ccccc3OCC)CC2)o1,24.59%
3,CN1CCCC(c2nnc3n2CCN(S(=O)(=O)c2ccccc2Cl)C3)C1 (configuration not stated),2.1%
4,COc1ccc(-n2cc(CCO)cn2)cc1C(N)=O,-5.342%
5,CNS(=O)(=O)c1cccc(S(=O)(=O)Nc2ncc(C)s2)c1,51.19%
6,CCCC(NC(=O)c1cscc1C)c1nnn[nH]1 (configuration not stated),-31.84%
7,CC(C)(C)n1ncc2c(=O)[nH]c(N3CCN(CC(F)F)CC3)nc21,62.42%
8,O=C(O)Cn1nc(-c2ccccc2F)ccc1=O,3.999%
9,Cc1cc(C)c2[nH]c(=O)c(CN3CCC(O)(CN(C)C)C3)cc2c1 (configuration not stated),15.85%
10,CCOc1ccc(NC(=O)NCCS(=O)(=O)CC)cc1C,60.38%
11,COC(=O)Cn1c(C)cc(=O)n2nc(-c3cccs3)nc12,-3.318%
12,Cn1ccc(C(=O)Nc2nccn2Cc2ccccc2Cl)cc1=O,51.57%
13,O=C(c1cccnc1)N1CCc2[nH]nc(Nc3ccccc3)c2C1,46.76%
14,O=C(CCCOc1ccccc1)N1CCCC1Cn1cccn1 (configuration not stated),-5.631%
15,CO[C@H]1CCN(c2nnc(C)s2)C[C@@H]1Cc1cccc(C)c1.O=C(O)C(F)(F)F,15.98%
16,Cc1cc(NCCO)nc2[nH]nc(N)c12,15.94%
17,COc1ccc(-c2noc(CN3CC(n4cc(C)cn4)C3)n2)cc1,22.62%
18,CC(C)(C)n1nnnc1CN(Cc1ccccc1)Cc1ccccc1Cl,7.141%
19,CCC(CO)NCc1ccc(-c2ccc(Br)cc2)o1.Cl (configuration not stated),52.02%
20,Cc1nn(C)c(N(C)C)c1CNC1CCCCNC1=O (configuration not stated),63.11%
21,CCc1ccc(S(=O)(=O)Nc2cc(C(=O)O)c(F)cc2F)s1,1.964%
